Over roughly 18,000 sequences, “log2 normalized intensity” has its median near 0.39; the highest 2% begin near 6.6. This excerpt belongs to a sample that is enriched for the highest values.

The assay addresses T1, HNF4alpha2 (COS-7 nuclear extract) (Homo sapiens, UniProt P41235 1-474).
T1 sequence: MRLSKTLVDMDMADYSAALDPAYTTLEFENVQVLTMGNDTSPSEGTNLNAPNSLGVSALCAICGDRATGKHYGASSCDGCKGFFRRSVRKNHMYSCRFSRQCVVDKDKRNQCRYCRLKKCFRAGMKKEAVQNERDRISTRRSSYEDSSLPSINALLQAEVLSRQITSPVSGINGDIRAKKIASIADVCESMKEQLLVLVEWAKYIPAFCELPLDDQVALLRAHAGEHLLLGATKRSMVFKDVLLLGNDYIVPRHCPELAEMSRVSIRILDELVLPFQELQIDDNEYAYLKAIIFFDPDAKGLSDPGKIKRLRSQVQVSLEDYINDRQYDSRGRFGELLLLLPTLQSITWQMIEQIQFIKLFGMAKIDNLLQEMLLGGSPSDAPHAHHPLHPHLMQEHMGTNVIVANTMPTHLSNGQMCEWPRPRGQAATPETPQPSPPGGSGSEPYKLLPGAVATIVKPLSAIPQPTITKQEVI
The experiment in a line: protein-binding microarray; COS-7 nuclear extract on double-stranded Agilent 4x180k PBM; binding buffer, salt, pH and temperature not given in the material; high values mean tight binding. The note with it: chain copies: 2; label: 3' end of strand 1 on the slide; dsDNA, one strand shown. The method, boiled down: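 Nuclear extracts came from COS-7 cells transiently transfected by CaPO4 with a human HNF4α isoform expression vector. They were applied to a custom Agilent SurePrint G3 4x180k array of ~60-nt oligonucleotides, made double-stranded, with ~44,000 test sequences spotted in quadruplicate. Bound HNF4α was imaged at 2-µm resolution on an Agilent G2565CA scanner. Binding signal was taken as background-corrected, normalized gProcessedSignal from Agilent software.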
For the sequence “AGACTTTTTTTTTCTTAATTGCCCTTTGCCGCCTAGGGAGATTAGAGTATCGGTCGA”, the binding signal was 4.26 log2 normalized intensity.
Regarding “ATGAACTTTGACCCACCTACATTGATATTCGCCTAGGGAGATTAGAGTATCGGTCGA”, the binding signal worked out at 4.81 log2 normalized intensity.
Turning to “TGTAACTGTAACTATATTGACCACCTCCTCGCCTAGGGAGATTAGAGTATCGGTCGA”, the binding signal amounted to 1.76 log2 normalized intensity.
“AGATAGCATTCCAAGAGAGCAAAGTGCTTTGCCTAGGGAGATTAGAGTATCGGTCGA”: the binding signal amounted to 0.587 log2 normalized intensity.
For “ACCCCACGGACTTAAATTGTGCTGTGTCAGGCCTAGGGAGATTAGAGTATCGGTCGA”, the binding signal was 1.49 log2 normalized intensity.
As for “GCAGGGGATGCCCTTTGACCTCTGCTTCCTGCCTAGGGAGATTAGAGTATCGGTCGA”, the binding signal amounted to 8.18 log2 normalized intensity.
“TTGTGAGTCCAAAGGTCAGCCGGGGAAGGTGCCTAGGGAGATTAGAGTATCGGTCGA”: the binding signal came out at 6.71 log2 normalized intensity.
As for “TGAGAGAGCATCCAGATAAAGCTGAAGAAAGCCTAGGGAGATTAGAGTATCGGTCGA”, the binding signal was found to be -0.814 log2 normalized intensity.
On to “TCTTCCTAGGCAATCCCATGACCTTTGTACGCCTAGGGAGATTAGAGTATCGGTCGA”, for which the binding signal was found to be 8.78 log2 normalized intensity.
For the sequence “TAACGGTGAGGGAGGAGACTTTGACCTCTGGCCTAGGGAGATTAGAGTATCGGTCGA”, the binding signal was 6.61 log2 normalized intensity.
For the sequence “CCTTGACACATCTGATTAGAGGCTCAGGTAGCCTAGGGAGATTAGAGTATCGGTCGA”, the binding signal was -0.794 log2 normalized intensity.
Turning to “CTTGTCCTTGACCCTTCCTCCCATTTGCTGGCCTAGGGAGATTAGAGTATCGGTCGA”, the binding signal was found to be 2.29 log2 normalized intensity.
For the sequence “ATATGAAAGAGCCATGGACTGCTGACCTTTGCCTAGGGAGATTAGAGTATCGGTCGA”, the binding signal is 6.32 log2 normalized intensity.
Turning to “CACCTTCTTCCTAGGCAATCCCATGACCTTGCCTAGGGAGATTAGAGTATCGGTCGA”, the binding signal is 3.25 log2 normalized intensity.
For the sequence “AAGTGTGGTCAAGGGTCAGTTTCTGAGAGTGCCTAGGGAGATTAGAGTATCGGTCGA”, the binding signal amounted to 3.65 log2 normalized intensity.
The figure for “TAGCCTTATCTCAGATGAGACTTTGGACTTGCCTAGGGAGATTAGAGTATCGGTCGA” is 7.96 log2 normalized intensity.
Regarding “CACACACACACACACACCCCACACACCAAAGCCTAGGGAGATTAGAGTATCGGTCGA”, the binding signal came out at 3.12 log2 normalized intensity.
For the sequence “ATACTTTCAGCTAGCTGAGTGAGTAGGTTCGCCTAGGGAGATTAGAGTATCGGTCGA”, the binding signal was found to be 1.31 log2 normalized intensity.
For “AGATATCAGAAATGCATGAGTGACCTTTATGCCTAGGGAGATTAGAGTATCGGTCGA”, the binding signal stood at 4.97 log2 normalized intensity.
For “GACCTTTGGACTTGATAGAGTTTAAGTCTTGCCTAGGGAGATTAGAGTATCGGTCGA”, the binding signal was 6.99 log2 normalized intensity.
The figure for “AATGGGCAAAGGTCACAAGAGGTGCTGTGTGCCTAGGGAGATTAGAGTATCGGTCGA” is 4.69 log2 normalized intensity.
In the case of “AGCATTTTTGTATGCATAAGGCCTTGGACCGCCTAGGGAGATTAGAGTATCGGTCGA”, the binding signal was 3.11 log2 normalized intensity.
For “TCAGGAGCCCCACAGAGCAAAGGTCATGCAGCCTAGGGAGATTAGAGTATCGGTCGA”, the binding signal is 5.38 log2 normalized intensity.
Take “GAGGACTTTGGCCTTTTGTGAGATATGGACGCCTAGGGAGATTAGAGTATCGGTCGA”: the binding signal worked out at 3.45 log2 normalized intensity.
Take “TTTCATCTTCTTAGCCTTTGAACCCCACACGCCTAGGGAGATTAGAGTATCGGTCGA”: the binding signal turned out to be 4.78 log2 normalized intensity.
On to “TTGAACACCACAAGTTTGAACTGCACAGGCGCCTAGGGAGATTAGAGTATCGGTCGA”, for which the binding signal was -0.333 log2 normalized intensity.
As for “TGCAAGTTACCTTGGGGTCAAAGTACATCCGCCTAGGGAGATTAGAGTATCGGTCGA”, the binding signal stood at 8.65 log2 normalized intensity.
For the sequence “TGGGAGACATTCCTTCAGCGTGAACTTTGAGCCTAGGGAGATTAGAGTATCGGTCGA”, the binding signal was 6.72 log2 normalized intensity.
The result for “TGGTGCTATCTTTGCTCACTGTAACCTTTGGCCTAGGGAGATTAGAGTATCGGTCGA” reads 3.78 log2 normalized intensity; that for “CAGGGTCAATGTCCCCTTAGGAATAGTATCGCCTAGGGAGATTAGAGTATCGGTCGA”, 2.14 log2 normalized intensity.
The figure for “GGGTCATGCTGGTCTCCTTGCCCCACCCCCGCCTAGGGAGATTAGAGTATCGGTCGA” is 5.55 log2 normalized intensity.
The figure for “CCCATCCGCAGTGGGAGAGCAAGGGTCAAGGCCTAGGGAGATTAGAGTATCGGTCGA” is 3.57 log2 normalized intensity; for “CTGGCAAAGCCATGAAGCAATTCTGAGCCCGCCTAGGGAGATTAGAGTATCGGTCGA” it is -0.972 log2 normalized intensity; for “GTGATGACCCCATACTTCAGCAATTTCTTAGCCTAGGGAGATTAGAGTATCGGTCGA” it is 1.12 log2 normalized intensity.
Turning to “AAATCCCCGCCTTTGACACAGGCGACCTTCGCCTAGGGAGATTAGAGTATCGGTCGA”, the binding signal is 3.94 log2 normalized intensity.
The result for “TGATTTGTATGATCTTGGGTATATCCTTTAGCCTAGGGAGATTAGAGTATCGGTCGA” reads 1.54 log2 normalized intensity; that for “CAGCAGGGCACCGCCTCCACACCCCAGCCTGCCTAGGGAGATTAGAGTATCGGTCGA”, 3.03 log2 normalized intensity.
The result for “CTGTGCTTTGTTTACTTAACCTTTGATCATGCCTAGGGAGATTAGAGTATCGGTCGA” reads 7.05 log2 normalized intensity; that for “ACCTTTGCCTTCTTGACATCTCTCTCTGCAGCCTAGGGAGATTAGAGTATCGGTCGA”, 1.17 log2 normalized intensity; that for “AAGCAAACAAAACACGGACTTTGAAGCTCCGCCTAGGGAGATTAGAGTATCGGTCGA”, 1.95 log2 normalized intensity.
The result for “CCTTACCTCCATTAACTAACCTTTGAACCAGCCTAGGGAGATTAGAGTATCGGTCGA” reads 6.78 log2 normalized intensity; that for “TGGTGGGGAATGCTAGGACTCATTCTCCCCGCCTAGGGAGATTAGAGTATCGGTCGA”, 0.442 log2 normalized intensity; that for “TCTAAGATTGGCCCTGATAATCAATCCAGCGCCTAGGGAGATTAGAGTATCGGTCGA”, -0.941 log2 normalized intensity.

These data come from PMC10726135, “HNF4α isoforms regulate the circadian balance between carbohydrate and lipid metabolism in the liver”.
